Screening data (PubChem)
a7 integrin act – activators of alpha7 integrin expression for muscular dystrophy. alpha7betagal myoblasts, beta-gal FDG fluorescence, 48 h. Potency, µM (highest dose often 38.3 µM), usual class: activators. 350,000 compounds, 0.064% hits. AID 624291; also: nearly all actives have a fitted effect of over 60% in size
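Alpha7betagal+/- myoblasts (passage 13) were plated 16-24 hr, then exposed to compounds (1:260 dilution of DMSO stock) for 48 hours at 37C. After MPER lysis, β-galactosidase reporter activity was read as FDG fluorescence (ex 480/em 540) after 30 minutes.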
D3 ag – activates the human D3 dopamine receptor; D3R DiscoveRx beta-arrestin cells, luminescence, 90 min; max activation, %; 410,000 compounds, 0.58% hits; AID 652048; in the data active = max activation above about 30%
Target sequence (P35462 whole entry, looked up): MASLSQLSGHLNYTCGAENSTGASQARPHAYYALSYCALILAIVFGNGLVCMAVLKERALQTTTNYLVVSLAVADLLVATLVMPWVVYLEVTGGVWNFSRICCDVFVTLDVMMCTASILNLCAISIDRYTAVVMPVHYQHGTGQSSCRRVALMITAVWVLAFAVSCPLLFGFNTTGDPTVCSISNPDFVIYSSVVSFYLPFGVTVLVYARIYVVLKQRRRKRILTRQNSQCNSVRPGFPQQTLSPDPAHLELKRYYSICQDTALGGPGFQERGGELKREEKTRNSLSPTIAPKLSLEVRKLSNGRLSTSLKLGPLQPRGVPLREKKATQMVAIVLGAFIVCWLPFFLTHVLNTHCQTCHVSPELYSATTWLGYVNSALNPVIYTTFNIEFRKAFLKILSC
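Agonist mode: compounds and dopamine controls were applied to plated cells for 90 min at 37 degrees C after an overnight attachment at 1500 cells/well. Luminescent read-out followed 30 - 60 minutes at room temperature with DiscoveRx detection reagent.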
B2AR arrestin – beta2AR (human) beta-arrestin recruitment activity; P07550; beta-arrestin recruitment to beta2AR, cell-based reporter; Potency, µM (top dose mostly 46.1 µM), usual class: activators; 330,000 compounds, 0.02% hits; also: nearly all actives have a fitted effect of over 65% in size
IDH1 R132H inh – human IDH1 R132H inhibition; O75874; IDH1-R132H enzyme, NADPH consumption, diaphorase/resazurin fluorescence; Potency, µM (doses to about 76.6 µM), most hits filed as inhibitors; 390,000 compounds, 0.093% hits; AID 602179; also: nearly all actives have a fitted effect of over 65% in size
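IDH1-R132H (0.5 ug/mL dispensed) in pH 7.5 Tris buffer was preincubated 30 min with compound, then given a substrate mix of 0.016 mM NADPH and 2 mM alpha-KG for 80 min at room temperature; remaining NADPH was read by diaphorase/resazurin fluorescence.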
D3 antag – D3 dopamine receptor (human) antagonism. P35462. D3R cells, DiscoveRx beta-arrestin luminescence, antagonist mode; stronger effect = lower value. max response, negative = inhibition, %. 360,000 compounds, 2.5% hits; in the data active = max response below about -50%; inconclusive = no clear call, values can overlap the other calls
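Cells plated overnight at 1500 cells/well, then exposed to library compounds with dopamine controls for 90 minutes at 37 degrees C. DiscoveRx reagent added for 30–60 minutes at room temperature; luminescence read, quantitative HTS format.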
Large screens that a line does not name were inactive; ! = not active in a repeat. Most compounds without a hit are left out; they make up all but 2.9% or so of the library. Unless noted, calls follow the shape of the dose curve; as a rule, active = well fitted curve in the direction sought with a large enough effect; inconclusive = small, poorly fitted or top-dose-only effect, or another doubt; inactive = no such curve, though single readings can be large; an effect the other way counts as inactive or inconclusive.

O=S(Cc1ccccc1)c1ccccc1 (configuration not stated)	none (no result: B2AR arrestin)
CCC(=O)N1CCN(c2ccc(Cl)cc2NC(=O)Cc2ccc(Cl)cc2)CC1	none
CC(C)c1ccc(/C=C(\C#N)c2nc(-c3ccc(O)cc3)cs2)cc1	none (no result: a7 integrin act, B2AR arrestin, D3 antag)
Cc1ccc(SCC(=O)N2N=CCC2c2ccccc2)cc1 (configuration not stated)	none
CC(=O)c1nn(-c2ccc(OC(F)(F)F)cc2)nc1Nc1ccc(C)cc1	none (no result: a7 integrin act, B2AR arrestin, D3 antag)
O=c1oc2ccccc2n1CCCOc1ccccc1Cl	none (no result: a7 integrin act, B2AR arrestin, D3 antag)
FC(F)(F)c1cccc(CN2CCC(c3cc(-c4cccs4)n[nH]3)CC2)c1	D3 antag -80
Cc1nnc(Sc2nc3ccccc3o2)c2ccccc12	D3 antag -68
COc1ccc(CC(=O)NNC(=S)Nc2ccccc2)cc1Cl	none
CCS(=O)(=O)N1CC(=O)N(c2cccc(C)c2C)C(C)(C(=O)NC2CCCCC2)C1 (configuration not stated)	none (no result: a7 integrin act, B2AR arrestin, D3 antag)
O=C(NCc1ccc(Cl)cc1)C1C2C=CC3(CN(Cc4cccnc4)C(=O)C13)O2 (configuration not stated)	none
O=[N+]([O-])c1cc(/C=N/Nc2nc3ccccc3[nH]2)c(O)cc1O	D3 antag -65.4
COC(=O)C1=[N+]([O-])OC(C(=O)OC)C1c1c[nH]c2ccccc12 (configuration not stated)	D3 antag -55.8
Cc1ccc(-n2cc(CN3CCC(CO)(Cc4cccc(C(F)(F)F)c4)CC3)cn2)cc1	D3 antag -61
Cc1ccc(C(=O)O)c(C(=O)Nc2nc3ccccc3s2)c1	D3 ag 30
CC1(C)OC[C@@H]2O[C@@]3(C(=O)O)OC(C)(C)O[C@H]3[C@@H]2O1	none (no result: a7 integrin act, B2AR arrestin, IDH1 R132H inh, D3 antag)
COCCNC(=O)C(c1ccc(C)o1)N(C(=O)c1snc(C(N)=O)c1N)c1ccc(C)cc1 (configuration not stated)	none
OCCC1CN(Cc2ccccc2O)CCN1CCCc1ccccc1 (configuration not stated)	D3 antag -75.1
O=C(Nc1ccc2nc(SCC(=O)N3CCCc4ccccc43)sc2c1)c1cccc(Cl)c1	none (no result: a7 integrin act, B2AR arrestin, D3 antag)
Cc1cccc(OCC(O)CN2CCOCC2)c1 (configuration not stated)	none
Cc1ccc(C(=O)NCCN2C3=NC[C@H](C)N3C[C@H]2Cc2ccc(O)cc2)cc1Br	D3 antag -58
CCN1CCCC1CNC(=O)c1cc2c(-c3cccc(OC)c3)nn(C)c2s1 (configuration not stated)	D3 antag -72
OCCC1CN(Cc2cc3c(cc2Cl)OCO3)CCN1C1CCCCC1 (configuration not stated)	none
C/C=C(\C)CN1CCN(c2cc(C)ccc2C)CC1	D3 antag -86
Cn1c(CCCCCN)nc2ccccc21	D3 antag -64
O=c1[nH][nH]c(C(F)(F)F)c1C=NCc1cccc(Cl)c1	D3 antag -88
CCCCn1nnnc1C(c1cc2ccccc2o1)N(CCC#N)Cc1ccccc1 (configuration not stated)	D3 antag -53 (no result: a7 integrin act, B2AR arrestin, IDH1 R132H inh)
CCC(C)(C)n1nnnc1C(c1cccc(C#N)c1)N1CCN(c2cc(C)ccc2C)CC1 (configuration not stated)	D3 antag -60
COc1cc(C2(c3ccc(O)c(OC)c3)C(=O)N(C)c3ccc(Br)cc32)ccc1O	none (no result: B2AR arrestin)
Cc1cc(NC(=O)CSc2nc3cc4c(cc3c(=O)n2CCc2ccccc2)OCO4)no1	D3 antag -53.0
COCc1nnc(NC(=O)c2ccc(S(=O)(=O)N(C)c3ccccc3)cc2)o1	D3 antag -56
Cn1c(N)c(C(=O)Nc2cccc(Cl)c2)c(=O)n(C)c1=O	none
CC(C)(C)CNC(CO)C12CC3CC(CC(C3)C1)C2 (configuration not stated)	D3 antag -54
COc1ccccc1N1CCN(CCC(=O)Nc2ccc(F)cc2)CC1	D3 antag -98.3
Nc1nnc(SC2CC(=O)N(c3ccccc3)C2=O)s1 (configuration not stated)	D3 antag -54.8
O=C(CSc1c2c(nc3cc(Cl)ccc13)CCCC2)N1CCN(c2ccccc2F)CC1	none (no result: a7 integrin act, B2AR arrestin, D3 antag)
O=C(O)c1cc(NS(=O)(=O)c2cccc3ccccc23)ccc1O	D3 antag inconclusive
CSc1sccc1/C=N/O	D3 antag -55
CCN(CC)CCOC(c1ccccc1)c1ccc(C)cc1 (configuration not stated)	none
Cc1cn2c(=O)cc(COC(=O)c3ccc(NC(=O)c4ccc(C(C)(C)C)cc4)cc3)nc2s1	none (no result: a7 integrin act, B2AR arrestin, D3 antag)
O=S(Cc1ccc(Cl)cc1)c1ccccc1 (configuration not stated)	D3 ag 66 (no result: B2AR arrestin)
CCN(C(=O)COc1ccc(C(C)=O)cc1)c1cccc2ccccc12	D3 antag -72
CCN(CC)CCCNC(=O)c1c(C)oc2ncnc(N3CCOCC3)c12	none (no result: a7 integrin act, B2AR arrestin, D3 antag)
CN(Cc1cnccn1)Cc1ccccc1OCC(O)CN1CCc2ccccc2C1 (configuration not stated)	D3 antag -83.2
Cc1cc(C)n(-c2nnc(NC(C)(C)C)nn2)n1	none
O=C(CSc1nnnn1-c1ccc(F)cc1F)Nc1ccccc1F	none
COc1ccc2cc(C#N)c(SCC(=O)N3CCCC3)nc2c1	none
CCCCC#Cc1ccc2c(c1)COc1c3ccccc3nn1-2	D3 ag 31
O=C(O)c1cc(=O)[nH]c(=O)[nH]1	none (no result: a7 integrin act, B2AR arrestin, IDH1 R132H inh, D3 antag)
COc1ccccc1N1CCN(C(=O)CSc2nc3ccccc3nc2Cc2ccc(C)cc2)CC1	D3 ag 34 (no result: a7 integrin act, B2AR arrestin, D3 antag)
Cc1ccc(NC(=O)Nc2nnc(SCC(=O)N3CCC(C)CC3)s2)cc1	none (no result: a7 integrin act, B2AR arrestin, D3 antag)
Cn1c(=O)c([N+](=O)[O-])c(-n2ccnc2)c2ccccc21	D3 antag -51
Cc1ccc(-c2nc3scc(CCNS(=O)(=O)c4c(C)noc4C)n3n2)cc1	none (no result: a7 integrin act, B2AR arrestin, D3 antag)
C=CCNC(N)=S	none
CCc1ccc(-n2c(SCC(=O)NC(C)CC)nc3n[nH]c(C)c3c2=N)cc1 (configuration not stated)	none (no result: a7 integrin act, B2AR arrestin, D3 antag)
NC(=O)COC(=O)c1ccc(S(=O)(=O)NCc2ccco2)cc1	none
CC12CCC3C(CCC4CC(O)CCC43C)C1CC(O)C2 (configuration not stated)	D3 ag 31 (no result: B2AR arrestin)
O=C(CN1CCOCC1)Nc1nc2cc([N+](=O)[O-])ccc2s1	none
CC1CCCCN1CCCNc1ccc(C(CC(N)=O)NC(=O)Cc2ccc(Br)cc2)cc1[N+](=O)[O-] (configuration not stated)	D3 antag -52
